According to the supplement of paper PMC11732987, “Enantioselective OTUD7B fragment discovery through chemoproteomics screening and high-throughput optimisation” (Communications Chemistry, 2025):

How the values were obtained:
Test in all cases: log2 ratio of Biotin-Ahx-Ub-VS probe labelling (fragment/DMSO); higher = less target engagement (more negative = stronger competition), active = hit call of the paper (q ≤ 0.05, log2 ratio ≤ -1)
Details in all cases: compound concentration: 200 uM; treatment time: 3 h
[1] = target: T1, USP19 (UniProt O94966)
T1 sequence (whole entry): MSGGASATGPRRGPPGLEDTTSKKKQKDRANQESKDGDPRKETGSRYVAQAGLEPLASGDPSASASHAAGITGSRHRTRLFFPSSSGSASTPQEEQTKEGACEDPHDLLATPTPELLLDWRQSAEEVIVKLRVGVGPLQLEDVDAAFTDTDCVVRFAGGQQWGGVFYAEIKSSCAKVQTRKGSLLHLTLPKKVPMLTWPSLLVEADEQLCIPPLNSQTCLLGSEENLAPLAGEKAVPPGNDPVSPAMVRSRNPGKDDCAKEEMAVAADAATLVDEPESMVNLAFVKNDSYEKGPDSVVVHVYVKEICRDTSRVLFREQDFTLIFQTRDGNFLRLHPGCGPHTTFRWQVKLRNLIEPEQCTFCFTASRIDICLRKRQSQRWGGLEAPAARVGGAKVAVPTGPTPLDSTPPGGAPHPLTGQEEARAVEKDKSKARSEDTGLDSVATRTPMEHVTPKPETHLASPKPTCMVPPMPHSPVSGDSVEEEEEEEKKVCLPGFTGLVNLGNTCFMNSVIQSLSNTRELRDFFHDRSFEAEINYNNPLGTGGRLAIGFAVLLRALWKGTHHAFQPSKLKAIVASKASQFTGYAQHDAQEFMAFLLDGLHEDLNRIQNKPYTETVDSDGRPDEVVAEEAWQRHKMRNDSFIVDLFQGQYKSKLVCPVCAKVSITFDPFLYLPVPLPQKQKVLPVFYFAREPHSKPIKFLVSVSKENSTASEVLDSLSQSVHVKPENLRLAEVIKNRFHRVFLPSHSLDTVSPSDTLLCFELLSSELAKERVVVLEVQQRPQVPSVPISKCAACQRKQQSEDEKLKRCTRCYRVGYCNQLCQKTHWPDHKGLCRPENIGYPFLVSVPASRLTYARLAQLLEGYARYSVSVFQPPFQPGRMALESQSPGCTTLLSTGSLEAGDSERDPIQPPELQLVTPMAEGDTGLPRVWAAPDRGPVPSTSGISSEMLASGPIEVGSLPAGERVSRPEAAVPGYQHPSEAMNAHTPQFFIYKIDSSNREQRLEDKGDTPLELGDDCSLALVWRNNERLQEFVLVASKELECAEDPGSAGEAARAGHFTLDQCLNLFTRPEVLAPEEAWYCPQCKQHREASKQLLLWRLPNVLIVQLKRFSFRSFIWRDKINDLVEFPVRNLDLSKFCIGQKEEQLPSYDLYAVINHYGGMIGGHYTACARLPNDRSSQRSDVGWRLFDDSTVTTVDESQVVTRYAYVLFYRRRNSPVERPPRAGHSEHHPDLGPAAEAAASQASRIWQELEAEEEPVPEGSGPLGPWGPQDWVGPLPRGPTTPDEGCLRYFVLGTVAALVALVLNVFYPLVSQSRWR
Method in brief: (§1)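 The table lists average log2 ratios of fragment over vehicle, from an unpaired t-test on global-median-normalised Spectronaut label-free quantities. Proteins with ≥2 unique peptides were used. Samples were HEK293T lysate (495 µg) treated in triplicate with fragment at 200 µM or vehicle for 3 h, then with Biotin-Ahx-Ub-VS (0.5 µM final) for 1 h, with labelled DUBs NeutrAvidin-enriched and run by diaPASEF LC-MS/MS.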

[2] = target: T2, USP22 (UniProt Q9UPT9)
T2 sequence (whole entry): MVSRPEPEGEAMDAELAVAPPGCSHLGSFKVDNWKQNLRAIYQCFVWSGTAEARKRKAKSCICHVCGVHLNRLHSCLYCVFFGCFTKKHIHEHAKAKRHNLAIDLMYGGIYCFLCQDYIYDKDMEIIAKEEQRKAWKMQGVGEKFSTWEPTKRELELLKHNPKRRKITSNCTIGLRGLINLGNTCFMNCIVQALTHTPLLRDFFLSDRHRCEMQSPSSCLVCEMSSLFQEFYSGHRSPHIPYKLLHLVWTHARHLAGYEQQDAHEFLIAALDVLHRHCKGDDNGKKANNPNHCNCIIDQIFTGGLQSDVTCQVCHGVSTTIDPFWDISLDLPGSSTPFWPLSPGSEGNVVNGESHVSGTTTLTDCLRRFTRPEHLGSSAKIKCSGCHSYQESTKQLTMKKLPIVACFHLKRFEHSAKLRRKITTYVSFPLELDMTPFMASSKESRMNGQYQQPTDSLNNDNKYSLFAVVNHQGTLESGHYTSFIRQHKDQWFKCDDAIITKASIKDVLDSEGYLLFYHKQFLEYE
Method in brief: as §1

[3] = target: USP24 (UniProt Q9UPU5)
Method in brief: as §1

[4] = target: T3, USP25 (UniProt Q9UHP3)
T3 sequence (whole entry): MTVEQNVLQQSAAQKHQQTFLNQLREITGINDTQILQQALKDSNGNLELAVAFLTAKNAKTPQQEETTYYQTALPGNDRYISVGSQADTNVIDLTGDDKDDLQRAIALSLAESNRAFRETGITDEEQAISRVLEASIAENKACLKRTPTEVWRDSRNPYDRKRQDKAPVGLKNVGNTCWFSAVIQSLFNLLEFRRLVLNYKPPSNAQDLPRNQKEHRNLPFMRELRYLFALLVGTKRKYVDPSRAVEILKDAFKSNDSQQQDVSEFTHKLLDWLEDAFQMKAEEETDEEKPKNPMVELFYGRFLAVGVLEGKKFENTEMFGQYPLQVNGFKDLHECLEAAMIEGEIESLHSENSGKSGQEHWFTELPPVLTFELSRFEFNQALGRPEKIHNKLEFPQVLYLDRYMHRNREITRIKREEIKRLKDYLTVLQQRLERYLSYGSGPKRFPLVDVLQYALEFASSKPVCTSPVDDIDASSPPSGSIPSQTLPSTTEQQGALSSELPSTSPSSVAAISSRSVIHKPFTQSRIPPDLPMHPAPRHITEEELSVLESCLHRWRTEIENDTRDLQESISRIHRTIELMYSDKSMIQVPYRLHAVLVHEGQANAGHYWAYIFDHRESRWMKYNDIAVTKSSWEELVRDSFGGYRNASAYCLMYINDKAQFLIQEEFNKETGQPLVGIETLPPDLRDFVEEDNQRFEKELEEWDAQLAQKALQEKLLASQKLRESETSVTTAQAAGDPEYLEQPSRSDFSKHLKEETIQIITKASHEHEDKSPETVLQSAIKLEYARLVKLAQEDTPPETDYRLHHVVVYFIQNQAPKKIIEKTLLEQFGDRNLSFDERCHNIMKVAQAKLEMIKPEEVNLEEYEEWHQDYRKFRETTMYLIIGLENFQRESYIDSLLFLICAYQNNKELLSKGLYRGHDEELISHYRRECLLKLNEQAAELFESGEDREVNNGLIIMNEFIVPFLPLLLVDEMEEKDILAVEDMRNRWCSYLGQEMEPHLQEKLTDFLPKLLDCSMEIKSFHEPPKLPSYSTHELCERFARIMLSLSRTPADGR
Method in brief: as §1

[5] = target: T4, USP28 (UniProt Q96RU2)
T4 sequence (whole entry): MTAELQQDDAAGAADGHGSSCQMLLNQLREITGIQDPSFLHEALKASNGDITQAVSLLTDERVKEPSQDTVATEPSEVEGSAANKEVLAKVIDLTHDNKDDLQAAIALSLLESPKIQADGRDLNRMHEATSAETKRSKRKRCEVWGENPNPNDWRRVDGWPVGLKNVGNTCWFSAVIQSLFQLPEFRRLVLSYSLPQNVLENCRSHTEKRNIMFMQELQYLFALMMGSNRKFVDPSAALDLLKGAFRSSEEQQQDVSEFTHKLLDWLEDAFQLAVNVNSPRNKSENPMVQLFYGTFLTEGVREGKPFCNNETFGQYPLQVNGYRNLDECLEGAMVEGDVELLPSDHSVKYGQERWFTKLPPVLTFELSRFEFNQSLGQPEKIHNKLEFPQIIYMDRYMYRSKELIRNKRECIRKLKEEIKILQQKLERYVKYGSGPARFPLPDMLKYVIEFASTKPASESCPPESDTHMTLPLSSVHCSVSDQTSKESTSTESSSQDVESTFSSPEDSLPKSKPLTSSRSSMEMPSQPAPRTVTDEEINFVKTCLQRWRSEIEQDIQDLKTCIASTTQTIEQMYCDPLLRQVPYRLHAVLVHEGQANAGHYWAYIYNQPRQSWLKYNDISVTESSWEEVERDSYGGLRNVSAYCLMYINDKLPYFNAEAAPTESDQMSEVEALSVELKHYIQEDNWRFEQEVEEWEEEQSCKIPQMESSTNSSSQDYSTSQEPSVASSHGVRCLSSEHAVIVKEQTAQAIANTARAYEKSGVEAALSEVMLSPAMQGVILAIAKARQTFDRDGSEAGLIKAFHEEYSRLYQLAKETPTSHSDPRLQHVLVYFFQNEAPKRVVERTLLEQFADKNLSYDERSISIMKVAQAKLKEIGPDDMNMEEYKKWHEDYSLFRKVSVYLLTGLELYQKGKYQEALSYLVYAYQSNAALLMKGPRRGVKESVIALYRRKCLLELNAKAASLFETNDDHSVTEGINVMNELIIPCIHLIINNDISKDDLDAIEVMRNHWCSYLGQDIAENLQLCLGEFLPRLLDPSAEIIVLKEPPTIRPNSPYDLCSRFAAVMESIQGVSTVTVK
Method in brief: as §1

Measured: log2 ratio of Biotin-Ahx-Ub-VS probe labelling

Sequence of USP24 (Q9UPU5 whole entry): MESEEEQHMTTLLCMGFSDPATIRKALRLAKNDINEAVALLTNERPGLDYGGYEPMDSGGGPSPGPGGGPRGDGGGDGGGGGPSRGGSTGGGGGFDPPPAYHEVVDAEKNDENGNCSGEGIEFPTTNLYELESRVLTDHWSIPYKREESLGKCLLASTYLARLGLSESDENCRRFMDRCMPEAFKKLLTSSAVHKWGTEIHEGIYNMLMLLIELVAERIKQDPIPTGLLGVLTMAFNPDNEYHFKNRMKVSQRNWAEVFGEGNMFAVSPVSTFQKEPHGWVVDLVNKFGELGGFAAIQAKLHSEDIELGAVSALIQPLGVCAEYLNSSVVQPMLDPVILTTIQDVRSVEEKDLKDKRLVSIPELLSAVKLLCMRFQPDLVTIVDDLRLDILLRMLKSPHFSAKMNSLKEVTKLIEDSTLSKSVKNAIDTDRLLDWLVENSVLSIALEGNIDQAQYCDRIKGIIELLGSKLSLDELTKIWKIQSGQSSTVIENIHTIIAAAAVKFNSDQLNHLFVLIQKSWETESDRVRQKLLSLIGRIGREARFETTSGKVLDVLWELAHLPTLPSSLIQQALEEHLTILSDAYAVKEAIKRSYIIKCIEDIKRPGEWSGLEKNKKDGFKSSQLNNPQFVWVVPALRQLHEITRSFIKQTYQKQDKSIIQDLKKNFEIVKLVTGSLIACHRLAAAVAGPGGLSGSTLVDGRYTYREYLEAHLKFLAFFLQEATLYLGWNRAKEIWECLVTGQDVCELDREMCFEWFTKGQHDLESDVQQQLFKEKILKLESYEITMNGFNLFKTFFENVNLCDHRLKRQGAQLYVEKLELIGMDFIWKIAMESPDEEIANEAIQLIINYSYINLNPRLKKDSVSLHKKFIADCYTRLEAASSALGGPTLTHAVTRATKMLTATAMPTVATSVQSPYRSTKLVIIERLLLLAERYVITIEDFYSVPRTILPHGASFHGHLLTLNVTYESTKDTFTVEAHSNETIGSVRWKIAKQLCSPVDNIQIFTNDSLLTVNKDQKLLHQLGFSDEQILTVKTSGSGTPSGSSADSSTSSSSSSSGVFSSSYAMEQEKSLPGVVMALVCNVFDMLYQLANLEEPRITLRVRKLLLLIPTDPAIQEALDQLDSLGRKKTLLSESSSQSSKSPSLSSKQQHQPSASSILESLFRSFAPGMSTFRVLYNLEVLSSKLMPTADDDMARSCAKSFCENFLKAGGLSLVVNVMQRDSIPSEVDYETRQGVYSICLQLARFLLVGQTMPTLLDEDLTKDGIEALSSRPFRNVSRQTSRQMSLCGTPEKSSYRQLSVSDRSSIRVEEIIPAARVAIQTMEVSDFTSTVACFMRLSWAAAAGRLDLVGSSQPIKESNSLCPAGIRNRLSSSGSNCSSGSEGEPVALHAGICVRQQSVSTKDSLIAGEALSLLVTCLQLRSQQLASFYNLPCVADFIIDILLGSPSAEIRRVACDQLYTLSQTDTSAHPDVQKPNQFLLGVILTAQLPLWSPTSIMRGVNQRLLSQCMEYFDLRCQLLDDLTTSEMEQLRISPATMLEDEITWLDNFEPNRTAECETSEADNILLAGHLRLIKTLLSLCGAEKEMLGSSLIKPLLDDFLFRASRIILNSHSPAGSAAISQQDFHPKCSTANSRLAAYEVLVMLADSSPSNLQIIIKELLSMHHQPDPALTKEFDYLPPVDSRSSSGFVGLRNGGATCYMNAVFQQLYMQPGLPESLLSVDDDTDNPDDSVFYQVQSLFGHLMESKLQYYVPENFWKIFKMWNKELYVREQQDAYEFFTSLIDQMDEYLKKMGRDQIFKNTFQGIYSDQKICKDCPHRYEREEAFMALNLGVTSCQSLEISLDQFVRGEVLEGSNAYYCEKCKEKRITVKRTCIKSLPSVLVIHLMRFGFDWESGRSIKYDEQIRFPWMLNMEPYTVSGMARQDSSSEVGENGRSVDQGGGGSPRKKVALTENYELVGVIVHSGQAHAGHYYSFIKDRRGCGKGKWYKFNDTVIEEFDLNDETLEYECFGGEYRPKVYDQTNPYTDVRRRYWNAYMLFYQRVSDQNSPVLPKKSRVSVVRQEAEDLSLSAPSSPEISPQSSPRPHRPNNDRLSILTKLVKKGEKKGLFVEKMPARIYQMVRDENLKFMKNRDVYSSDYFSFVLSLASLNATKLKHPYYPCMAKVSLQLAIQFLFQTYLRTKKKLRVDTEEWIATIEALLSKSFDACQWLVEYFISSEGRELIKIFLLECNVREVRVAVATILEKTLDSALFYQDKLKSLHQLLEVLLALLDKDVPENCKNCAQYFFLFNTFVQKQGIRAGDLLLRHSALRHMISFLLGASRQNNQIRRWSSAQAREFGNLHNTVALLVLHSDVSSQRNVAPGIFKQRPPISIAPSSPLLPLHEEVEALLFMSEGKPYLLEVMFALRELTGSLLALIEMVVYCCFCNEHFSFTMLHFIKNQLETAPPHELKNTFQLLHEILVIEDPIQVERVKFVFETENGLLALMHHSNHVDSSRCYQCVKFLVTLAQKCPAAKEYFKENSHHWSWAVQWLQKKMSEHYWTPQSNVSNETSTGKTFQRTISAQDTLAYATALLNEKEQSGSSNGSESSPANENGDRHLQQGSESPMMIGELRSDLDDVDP

O=C(CCl)Nc1ccc(F)cc1Cl
inactive: [1] -0.2 | [2] -0.0369 | [3] -0.832 | [4] -0.414 | [5] -0.873
